The campaign covered roughly 97,000 compounds. About 140 (0.14%) were called active.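 Rule for the calls: active = inhibition above the screen-wide mean inhibition plus 3 SD (cut at about 15% in these data); inactive = the rest.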 Only a selection was taken, and actives are over-represented in it overall.
Molecular target: Ephrin type-B receptor 4 (Homo sapiens) (UniProt P54760)
Experiment: EphB4-ephrin-B2 interaction antagonists, primary screen, biochemical, TNYL-RAW peptide probe, fluorescence polarization (AID 720);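 note: 0% = DMSO wells and 100% = excess unlabeled TNYL-RAW peptide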
Details: EphB4 LBD / TNYL-RAW-Alexa532 peptide, at 7 µM, active compounds read high

Chain of Ephrin type-B receptor 4 (Homo sapiens) (P54760 whole entry, looked up): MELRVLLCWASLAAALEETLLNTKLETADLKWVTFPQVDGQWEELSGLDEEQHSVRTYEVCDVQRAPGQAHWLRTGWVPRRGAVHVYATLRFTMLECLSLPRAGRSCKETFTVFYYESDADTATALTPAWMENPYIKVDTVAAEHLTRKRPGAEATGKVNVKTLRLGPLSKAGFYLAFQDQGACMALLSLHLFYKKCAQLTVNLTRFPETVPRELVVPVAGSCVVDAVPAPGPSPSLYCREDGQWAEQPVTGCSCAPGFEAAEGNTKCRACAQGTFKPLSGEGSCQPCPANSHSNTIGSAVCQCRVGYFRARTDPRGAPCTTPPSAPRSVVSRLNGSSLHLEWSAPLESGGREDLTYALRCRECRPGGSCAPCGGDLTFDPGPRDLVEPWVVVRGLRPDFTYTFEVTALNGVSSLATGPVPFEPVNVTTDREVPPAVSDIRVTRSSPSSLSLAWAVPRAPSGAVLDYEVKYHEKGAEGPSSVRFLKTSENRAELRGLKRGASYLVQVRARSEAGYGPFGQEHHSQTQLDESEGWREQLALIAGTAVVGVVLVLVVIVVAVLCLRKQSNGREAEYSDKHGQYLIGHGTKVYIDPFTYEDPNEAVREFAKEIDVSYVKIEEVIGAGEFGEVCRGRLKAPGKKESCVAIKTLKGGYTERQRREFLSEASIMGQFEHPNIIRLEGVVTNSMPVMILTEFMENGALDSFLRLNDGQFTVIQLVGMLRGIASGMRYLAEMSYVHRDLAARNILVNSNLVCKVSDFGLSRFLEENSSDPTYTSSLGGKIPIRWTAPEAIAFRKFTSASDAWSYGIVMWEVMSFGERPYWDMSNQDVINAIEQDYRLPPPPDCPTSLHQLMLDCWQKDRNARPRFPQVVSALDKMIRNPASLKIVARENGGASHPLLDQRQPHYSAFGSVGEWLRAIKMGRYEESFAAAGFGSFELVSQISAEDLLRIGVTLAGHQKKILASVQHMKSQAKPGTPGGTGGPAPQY

Compound | inhibition
Nc1nc(C23CC4CC(CC(C4)C2)C3)cs1 | -1.67% (inactive)
COC(=O)c1ccc(CSc2ccc3nnc(-c4ccccc4)n3n2)o1 | -1.52% (inactive)
CS(=O)(=O)N1CCN(c2cccc(Cl)n2)CC1 | -3.22% (inactive)
C=CCc1ccc(OCCOc2cccc(/C=N/n3cnnc3)c2)c(OC)c1 | -1.42% (inactive)
O=C(NCc1ccccc1Cl)c1csc2c1CCCCC2 | 2.57% (inactive)
O=C(C1=C(O)C(=O)N(Cc2ccccc2)C1c1cccnc1)c1ccco1 (stereo not given) | 27% (active)
O=C(COc1ccc(Cl)cc1)N1CCN(S(=O)(=O)c2ccc(Cl)cc2)CC1 | 0.78% (inactive)
CCOC(=O)c1c(NC(=O)/C=C/c2ccco2)sc(C)c1C | 0.57% (inactive)
CC(C)C(=O)NC(NC(=S)NC1CCS(=O)(=O)C1)C(Cl)(Cl)Cl (stereo not given) | 2.04% (inactive)
CN(C)CCNC(=O)Nc1cccc(Cl)c1Cl | -7% (inactive)
Cc1nc(NNC(=O)c2ccccc2)cc(-c2ccccc2)n1 | 8.09% (inactive)
OC(COCCC12CC3CC(CC(C3)C1)C2)CN1CCCCC1 (stereo not given) | 2.92% (inactive)
CCCOc1cc(C)c(S(=O)(=O)n2nnc3ccccc32)cc1C | -0.8% (inactive)
c1ccc(-c2ccnc3nc(-n4cccc4)nn23)cc1 | -2.67% (inactive)
CCC(=O)Nc1ccc(C(=O)Nc2cc(C)on2)cc1 | 3.48% (inactive)
Oc1ccccc1/C=N/n1c(-c2cccs2)n[nH]c1=S | 15.8% (active)
COc1ccc(CC(NC(C)=O)C(=O)N2CCN(C(=O)Nc3cccc(Cl)c3)CC2)cc1OC (stereo not given) | -2.32% (inactive)
O=S(=O)(c1ccc(Br)cc1)n1ccc2ccccc21 | 6.94% (inactive)
COC(=O)c1ccc(S(=O)(=O)N2CCC(c3nc4ccccc4o3)CC2)cc1 | 2.06% (inactive)
CCOC(=O)c1ccc2c(c1)nc(C)n2CC | -0.83% (inactive)
CCOc1cc(NC(=O)c2ccco2)c(OCC)cc1NC(=O)COc1ccccc1 | -10% (inactive)
CCN1CCC(=NNC(=O)c2ccc(C)c([N+](=O)[O-])c2)CC1 | 8.39% (inactive)
CCOC(=O)c1cnc(SCC(=O)Nc2cccc(OC)c2)nc1N | 9.83% (inactive)
CCOC(=O)C1Sc2[nH]c(=O)sc2C(c2ccc(Cl)cc2)C1C(=O)OCC (stereo not given) | 6.17% (inactive)
COc1ccc(OCCCC(=O)Oc2ccc(OC)cc2)cc1 | 5.05% (inactive)
